In the library only some 2.4% were active in any assay of this set; here they are far more common.
FUS suppressor: FUS proteinopathy suppression in yeast. AID 1347120. Potency, µM (series often up to 76.6 µM), most hits filed as activators. 390,000 compounds, 0.24% hits. S. cerevisiae FUS-expressing, growth rescue, OD600, 24 h; further: nearly all actives have a fitted effect of over 55% in size
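FUS-expressing yeast, raffinose-pregrown, induced in 2% galactose minimal medium at OD 0.005; compounds in a dilution series, 24hr at 30C. Growth restoration read as absorbance at 600 nm. CP55940 positive control, DMSO negative.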
A-T KAP1 phos: potential ataxia-telangiectasia treatments restoring KAP-1 phosphorylation; F2112 A-T fibroblasts, KAP-1 phosphorylation AlphaLISA; neocarzinostatin DNA damage 30 min before lysis; AID 485349; Potency, µM (doses to about 57.5 µM), hits mostly activators; 320,000 compounds, 0.19% hits; further: nearly all actives have a fitted effect of over 45% in size
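hTERT-immortalized A-T patient fibroblasts (F2112), 500 cells/well in OPTI-MEM, 1% FBS, got compounds for 60 min, then NCS for 30 min at 37C. Lysates were then assayed for phospho-KAP-1 by AlphaLISA (anti-pKAP1 donor, anti-KAP1 acceptor beads), 6 hr at 25C.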
aSyn yeast inh: alpha-synuclein toxicity inhibition in yeast; Yeast expressing alpha-synuclein, growth rescue, BacTiter-Glo, 24 h; Potency, µM (top dose mostly 46.1 µM), actives largely listed as activators; 370,000 compounds, 0.14% hits; AID 652106; further: nearly all actives have a fitted effect of over 65% in size
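Rescue of yeast growth: cells expressing toxic alpha-synuclein, induced in galactose at OD600 0.02, incubated with compound 24 h at 30 C. ATP luminescence quantified growth; inhibitors of toxicity appear as activators.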
Abeta yeast res: compounds reversing amyloid beta toxicity in yeast | yeast expressing A-beta42, growth rescue, OD600, 48 h; response scale: 0% DMSO, 100% iron-clioquinol control | Potency, µM (titrated, usually from 46.1 µM), actives largely listed as activators | 410,000 compounds, 0.063% hits; further: nearly all actives have a fitted effect of over 55% in size
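Yeast growth medium received pinned compounds, then yeast cells expressing toxic A-beta were added; plates incubated at 30 C for 48 hr. Growth read as absorbance at 600 nm, normalized to DMSO and equimolar FeCl3 plus clioquinol controls.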
TDP-43 yeast inh: inhibitors of TDP-43 toxicity in yeast | TDP-43 expressing yeast growth rescue, BacTiter-Glo, 24 h | Potency, µM (doses to about 46.1 µM), hits mostly activators | 410,000 compounds, 1.8% hits; further: nearly all actives have a fitted effect of over 50% in size
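Readout is BacTiter-Glo luminescence of cell growth, so inhibitors register as activators. TDP-43-expressing yeast at OD600=0.02 in galactose medium, after raffinose pregrowth to mid-log, were incubated with compound for 24 hr at 30 deg C.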
Mito fusion yeast: inhibitors of mitochondrial division or activators of mitochondrial fusion. 320,000 compounds, 0.23% hits. Potency, µM (series often up to 46.1 µM), actives largely listed as activators. S. cerevisiae fusion-defective mutant growth rescue, CellTiterGlo 48 h. AID 485298; further: nearly all actives have a fitted effect of over 45% in size
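Temperature-sensitive fusion-defective S. cerevisiae (e.g. fzo1-1, mgm1-5) were grown with compound in YPEG medium (3% ethanol, 3% glycerol) for 48 hours at 37C. Growth rescue was measured as viability by CellTiterGlo luminescence after 10 minutes at ambient.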
Numbers stand for hits; . = inactive; ? = inconclusive; / = no result given; ! = not confirmed by another sample; [ ] = remark or other dose. The call rests on the fitted dose curve; in most records, active means well fitted curve in the direction sought with a large enough effect; inconclusive means small, poorly fitted or top-dose-only effect, or another doubt; inactive means no such curve, though single readings can be large; an effect the other way counts as inactive or inconclusive.

SMILES | FUS suppressor | A-T KAP1 phos | aSyn yeast inh | Abeta yeast res | TDP-43 yeast inh | Mito fusion yeast
CCCCCCCNC(=O)C1(CC2CC(c3cccc(Br)c3)=NO2)CCN(C(=O)CCCCCBr)CC1 (stereo not drawn) | 28.2µM | . | . | . | ? | .
O=c1[nH]c(=O)n([C@H]2C[C@@H](O)[C@@H](CO)O2)cc1F | / | / | . | / | / | /
Cc1ccc2nc(NC(=O)CCn3c(=O)sc4ccccc43)sc2c1 | . | . | . | . | 20µM | ?
Cc1cccc2cc(CN(Cc3nnnn3C3CCCCC3)C3CCCC3)c3nnnn3c12 | . | . | . | . | ? | 11µM
Cc1ccc(SCCNC(=O)c2ccc(C)c(S(=O)(=O)Nc3cccc(C)c3)c2)cc1 | 32µM | . | . | . | . | .
Cc1ccccc1NS(=O)(=O)c1ccc(C(=O)N2CCCC2)cc1 | / | . | . | . | . | .
C[C@H]1CN([C@@H](C)CO)C(=O)CCCn2cc(nn2)CO[C@@H]1CN(C)S(=O)(=O)c1ccc2ccccc2c1 | . | / | 3.55µM | . | . | /
O=C(c1ccc([N+](=O)[O-])o1)N1CCN(c2nc3c(F)cc(F)cc3s2)CC1 | . | . | . | . | . | ?
CCOc1ccc(C(=O)NCCc2sc(-c3ccc(C)cc3)nc2C)cc1 | . | / | / | . | ? | /
CC1CC2(C)CC(C)C1(COC(=O)Nc1ccccc1)CO2 (stereo not drawn) | . | . | . | . | 35µM | .
COc1ccc(-c2nc3c4ccccc4ccn3c2Cc2ccc(C)cc2)cc1OC | . | / | . | . | 10µM | /
Cc1cc(C)c2oc(C(=O)NCc3ccccc3)cc(=O)c2c1 | . | . | . | . | . | .
O=S(=O)(Nc1ccc(N2CCOCC2)cc1)c1c(F)cc(F)cc1Br | . | . | 22µM | . | ? | .
O=C1Cc2ccccc2Sc2ccc(O)cc21 | . | . | . | . | . | 14.1µM
Cc1ccc(C2Nc3cccc4cccc(c34)N2)s1 | / | . | . | . | 10µM | .
CCc1c(C)c2ccc3c(c2oc1=O)CN(Cc1ccccc1)CO3 | . | / | 4.47µM | . | . | /
COc1ccc2ccccc2c1C(=O)/C=C\c1ccoc1 | . | . | ? | . | 11.2µM | 10µM
COC(=O)c1ccc(C(=O)Nc2ccc(F)cc2)cc1 | . | 28µM | . | . | . | .
Cc1ccc(NCN2C(=O)C3C4CCC(C4)C3C2=O)cc1 (stereo not drawn) | / | . | / | / | / | .
OC(c1cccc(Cl)c1)c1nc(-c2cccc3cccnc23)cs1 (stereo not drawn) | . | / | 18µM | ? | ? | /
CC(C)c1nc2sc3c(=S)nc[nH]c3c2c2c1CCC2 | . | . | . | . | 16µM | .
CC(=O)NC(CC(=O)NNC(=O)COc1c(C)cccc1C)c1ccccc1 (stereo not drawn) | / | . | . | . | . | /
Cc1ccccc1NC(=O)C(=Cc1ccc(C(=O)O)cc1)C(=O)Nc1ccccc1C | . | ? | . | . | . | .
COc1ccccc1-c1nc(-c2ccc(Br)cc2)no1 | . | . | . | . | . | .
COc1cc2c(cc1OC)CN(C(=O)/C=C/c1cc(OC)c(OC)c(OC)c1)CC2 | . | 3.2µM | . | . | . | .
SMILES | FUS suppressor | A-T KAP1 phos | aSyn yeast inh | Abeta yeast res | TDP-43 yeast inh | Mito fusion yeast
Cc1ccc(C(C)C)cc1OCC(=O)N/N=C/c1ccc2c(c1)OCCO2 | . | . | . | . | 12.6µM | .
Cc1ccc(NC(=O)Cn2cc3c(n2)CCCCC3)cc1 | . | / | / | . | .[9.22 µM] | /
COC(=O)c1cc(-c2ccc(-c3ccccc3)c(F)c2)c(=O)n2c1CCC2 | . | / | / | / | / | /
COc1cc2c(cc1NC(=O)CN(C)Cc1ccc(OC)c(OC)c1)oc1ccccc12 | . | . | . | . | . | 14.1µM
Cc1ccc(Nc2ncnc3c2nc2n3CCCC2)c(Br)c1 | . | / | / | . | 18µM | /
N#Cc1cccc(NC(=O)O[C@@H]2CC[C@@]34CCCN3C(=O)CCC[C@H]4C2)c1 | . | / | / | / | / | /
O=C(CSc1nc2c([nH]c3ccccc32)c(=O)n1-c1ccccc1)Nc1ccc(Cl)c(Cl)c1 | . | / | / | . | . | /
N#Cc1c(N)nc2c(c1-c1ccc(Br)s1)CCCC2 | / | . | . | . | . | .
Cn1c(SCC(=O)NCCN2CCCCC2)nc2cccnc21 | . | / | / | / | / | /
Cc1ccc(-c2nc(C)c(CCNC(=O)c3cccs3)s2)cc1 | . | / | . | . | 15.8µM | /
CC(C(O)c1ccc(O)cc1)N1CCC(Cc2ccccc2)CC1 (stereo not drawn) | . | . | . | . | . | 16µM!
OC(c1ccc(F)c(F)c1)c1nc(-c2ccc3c(c2)OCO3)cs1 (stereo not drawn) | . | / | ? | . | 22.4µM | /
Cc1ccc2[nH]c3c(Cl)ncnc3c2c1 | . | . | . | . | . | .
COc1ccc2sc(-c3ccc(N(C)C)cc3)c(C#CC(C)(C)O)c2c1 | . | 32µM | . | . | . | .
O=C(OC12CCCN(C1)/C(=C/c1ccncc1)C2)c1cccc(F)c1 (stereo not drawn) | . | / | / | / | / | /
Cc1cc2oc(C(=O)N(Cc3ccc(N(C)C)cc3)Cc3ccco3)c(C)c2cc1Cl | . | / | / | . | . | /
CCOC(=O)C1=C(Nc2ccc(Cl)cc2)OCC1=O | . | . | . | . | 11µM | .
COC(=O)c1cc(OC)c(OC)cc1NC(=S)Nc1cccc(C(C)=O)c1 | . | . | . | . | . | .
O=C(Nc1cccc(NC(=O)c2ccc(-c3ccc(Br)cc3)o2)c1)c1ccccc1 | . | . | . | . | . | .
O=C(NCCCc1ccccc1)OC1CCC12CCC(c1ccccc1)CC2 (stereo not drawn) | . | / | / | / | / | /
COc1ccc(C(=O)NC2CCCc3c2cnn3-c2cc(F)cc(F)c2)c(OC)c1OC (stereo not drawn) | . | . | . | . | . | 11.2µM
O=C(NCCCN1CCN(c2ccccc2)CC1)c1nnc(Cc2ccc(F)cc2)o1 | . | / | / | . | . | /
CCc1ccccc1S(=O)(=O)Cc1ccc(C(=O)NCc2ccc(Cl)cc2)o1 | . | / | / | . | 35µM | /
CSc1nnc(NC(=O)c2ccco2)s1 | . | . | . | . | . | .
O=C(NCCc1ccccc1)c1ccc(CS(=O)(=O)c2ccc(Cl)cc2)o1 | . | . | . | . | . | .
Cc1sc2nc(C3CC3)nc(SCC(=O)N3CCc4ccccc4C3)c2c1C | / | . | . | . | ? | 13µM
CN(C(=O)c1cnc(N2CCN(c3ncccn3)CC2)c2ccccc12)c1ccc(Cl)cc1 | . | . | . | ? | 10µM | .
S=c1[nH]c(-c2ccccc2)cn1/N=C/c1ccccc1Br | . | . | . | ? | ? | .

Screens (PubChem BioAssay)
